High-throughput results as filed in PubChem BioAssay.
This is a sample that favours compounds with a hit; in the whole collection about 6.5% have one here.
HCMV antiviral: qHTS Assay for inhibitors of the human cytomegalovirus (HCMV); activity change, negative = inhibition, % at 57.5 µM; 410,000 tested, 4.5% active; AID 1259415, 2018; HFF cells, HCMV-luciferase reporter, 72 h; stronger effect = lower value; in the data active = activity change below about -60%; inconclusive = no clear call, values can overlap the other calls; inactive = above about -39%
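Two compound doses tested in HFFs infected with HCMV-luciferase, MOI 1 PFU/cell, 72 h at 37C. Lysate luminescence read with OneGlo; data normalized against buffer-only and 10uM Salinomycin inhibitor controls.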
Marburg entry inh: qHTS for inhibitors of binding or entry into cells for Marburg Virus. Marburg virus pseudotyped entry inhibition, cell reporter. Potency, µM (series often up to 37.8 µM), most hits filed as inhibitors. 300,000 tested, 1.8% active; calls by dose curve; tested in HEK293 cells
VACV Venus inh: qHTS for Stage-Specific Inhibitors of Vaccinia Orthopoxvirus: Venus Reporter Primary qHTS. Potency, µM (series often up to 36.5 µM), hits mostly inhibitors. Vaccinia virus Venus reporter expression, fluorescence. 330,000 tested, 0.46% active. AID 720580, 2013; calls by dose curve; tested in A549 cells; also: nearly all actives have a fitted effect of over 30% in size
FMDV inh: High Throughput Screening for Foot and Mouth Disease Virus Antivirals | FMDV antiviral cell-based qHTS | Potency, µM (series often up to 57.9 µM), hits mostly inhibitors | 410,000 tested, 1.2% active | AID 1159524, 2015; calls by dose curve; tested in HEK293T cells; also: read-out not given here; nearly all actives have a fitted effect of over 45% in size
LASV entry inh: qHTS for Inhibitors of binding or entry into cells for Lassa Virus. Potency, µM (highest dose often 37.9 µM), most hits filed as inhibitors. AID 540256, 2011. Lassa virus pseudotype entry inhibition, cell reporter. 300,000 tested, 1.2% active; calls by dose curve; tested in HEK293 cells; also: nearly all actives have a fitted effect of over 50% in size
Vaccinia mCherry: qHTS for Stage-Specific Inhibitors of Vaccinia Orthopoxvirus: mCherry Reporter Primary qHTS. Vaccinia virus mCherry reporter infection, fluorescence. Potency, µM (highest dose often 36.5 µM), actives largely listed as inhibitors. 310,000 tested, 0.63% active. AID 720579, 2013; calls by dose curve; tested in A549 cells; also: nearly all actives have a fitted effect of over 35% in size
A number is an active result; 0 = inactive; ? = inconclusive; - = no result shown; + = active, no number; ! = a repeat was not active; [ ] = dose if it differs, or a comment.

SMILES | HCMV antiviral | Marburg entry inh | VACV Venus inh | FMDV inh | LASV entry inh | Vaccinia mCherry
COc1ccccc1C(CC(=O)c1ccccc1)CC(=O)c1ccccc1 | -76.9 | ? | 0 | 0 | ? | 0
NC(Cc1ccc(F)cc1)c1csc(Nc2ncccn2)n1 (configuration not stated) | 0 | - | 7.9µM | 0 | - | 7.1µM
COc1ccc(C2/C=C\CN(C(=O)C3CC3)[C@H](Cc3ccccc3)C(=O)N2Cc2ccc(F)cc2)cc1 (some centres not stated) | - | - | ? | 0 | - | ?
Cc1cccn2c(=O)c3cc(C(=O)NCCN4CCOCC4)c(=N)n(CCCN4CCOCC4)c3nc12 | 0 | 7.94µM | 0 | 0 | ? | 0
CCOc1ccc(C[C@H]2CC(=O)NC2=O)cc1 | - | 0 | - | - | - | -
CCOC(=O)c1cccn1C1C(=O)N(Cc2ccc3c(C)cc(=O)oc3c2)c2ccc(Cl)cc21 (configuration not stated) | 0 | - | - | - | - | -
Cn1nnnc1Sc1c(Cl)cccc1[N+](=O)[O-] | -91.4 | 0 | 0 | 0 | 0 | 0
COc1ccc(-c2cc3ccc(O)c(CN4CCOCC4)c3oc2=O)cc1 | 0 | - | 0[7.34 µM] | 0 | 0 | 0[7.34 µM]
Cc1ncoc1C(=O)Nc1ccc(Oc2ccccc2)cc1 | 0 | 0 | - | 0 | 0 | -
COC(=O)C1Cc2c([nH]c3ccccc23)C2CCC(=O)N12 (configuration not stated) | 0 | - | 0 | 0 | - | 0
CCc1c(C)nc2ncnn2c1N1CCC(C(=O)Nc2ccccc2)CC1 | 0 | 0 | 0 | ? | 0 | 0
CCC1CN(Cc2c(C)nc3sccn23)Cc2cc(OC)ccc2O1 (configuration not stated) | - | - | 0 | 0 | - | 0
CCc1ccc(NC(=O)CSc2nc(NS(=O)(=O)c3ccccc3)cc(=O)[nH]2)cc1 | 0 | 3.16µM | 0 | 0 | ? | 8.91µM
OCCC1CN(Cc2ccc3c(c2)CCO3)CCN1C1CCCC1 (configuration not stated) | -74 | 0 | 0 | 0 | 0 | 0
Cc1cc(NC(=O)c2ccc(OCC3CCCO3)cc2)ccc1Br (configuration not stated) | -80.6 | - | 0 | 0 | - | 0
CCN1/C(=C/c2ccc3cc(C)ccc3[n+]2CC)Sc2cc(C)c(C)cc21 | -100.0 | ? | 0 | ? | 2µM | ?
CCOC(=O)C1CCCN(C(=O)C2CCN(S(=O)(=O)c3c(C)noc3/C=C/c3ccc(C)cc3)CC2)C1 (configuration not stated) | 0 | - | 0 | 0 | ? | 0
Cc1ccc(S(=O)(=O)CCC(=O)Nc2nc(C(C)(C)C)cs2)cc1 | 0 | - | - | 0 | - | -
COc1ccc(CCn2c3c(c(=O)[nH]c2=S)CN(c2ccccc2)CN3)cc1OC | - | - | ? | - | - | 0
COC(=O)c1ccccc1NC(=O)C1CCCN(C(=O)c2cnn(-c3ccc(F)cc3)c2-n2cccc2)C1 (configuration not stated) | 0 | - | 0 | ? | 0 | ?
CN1/C(=C/c2cccc[n+]2CCO)Sc2ccccc21 | ? | 0 | 0 | 0 | 0 | 0
O=C(Nc1ccc2c(c1)N(C1CCCC1)C(=O)c1ccccc1S2)c1ccccc1 | -64 | - | 0 | 0 | 2.8µM | 0
COc1cc(/C=C(\C#N)c2nc3ccccc3[nH]2)cc(Cl)c1OCc1ccccc1Cl | -80 | ? | 0 | ? | 0 | 0
Cc1cccc(NC(=O)c2ccc(S(=O)(=O)N3CCCCC3)cc2)n1 | 0 | - | 0 | 0 | - | 0
O=C(Nc1ccccc1)C1=C[C@@H](C2CCCCC2)C[C@@H](OCc2ccc(CO)cc2)O1 | -60.1 | - | 0 | 0 | - | 0
SMILES | HCMV antiviral | Marburg entry inh | VACV Venus inh | FMDV inh | LASV entry inh | Vaccinia mCherry
CC12C=C(C=Cc3ccccc3)C(C)(C1)C(c1ccccc1)CC2=O (configuration not stated) | - | 0 | - | - | - | -
O=C1CCNc2cc3ccccc3cc21 | - | 0 | ? | 0 | 0 | 22µM
Cc1ccccc1Nc1oc(-c2ccccc2)nc1C=Cc1ccccc1 | - | 0 | - | - | - | -
CCOC(=O)c1ccc(NC(=O)c2cc(=O)c3ccc(C)c(C)c3o2)cc1 | 0 | 0 | 0 | 0 | 0 | 0
CCOC(=O)C(CC)n1nnc2sc(-c3ccccc3)cc2c1=O (configuration not stated) | 0 | 0 | 0 | 0 | ? | 0
COc1cccc(C(=O)NCC(c2ccc(N(C)C)cc2)N2CCOCC2)c1OC (configuration not stated) | 0 | - | 0 | 0 | 0 | 0
CN1CCc2ccccc2Cc2[nH]c3ccccc3c2CC1 | 0 | 11.2µM! | 0 | 0 | 0 | 0
CC1CN=C(c2ccc(Cl)cc2)c2c3ccccc3nn21 (configuration not stated) | 0 | - | - | - | - | -
S=C1Cc2ccccc2N1 | -83 | - | - | 32µM | - | -
COc1ccc(CN2CCN(C(=O)CCC(=O)Nc3nnc(C4CCCCC4)s3)CC2)cc1F | -73 | 0 | 0 | ? | 0 | 0
Nn1cnnc1N/N=C/c1ccc(F)cc1 | 0 | - | - | 0 | - | -
O=C(Cc1ccccc1)N1CC(=O)N2[C@@H](CO)[C@@H](c3ccc(Br)cc3)[C@@H]2C1 | 0 | - | - | - | - | -
COc1ccc(C(=O)NCCn2cc(SCc3ccc(C(F)(F)F)cc3)c3ccccc32)cc1OC | -62.4 | ? | ? | 22.4µM | 0 | ?
Cc1ccc(-n2c(SCC(=O)N3CC(=O)Nc4ccccc43)nc3ccccc3c2=O)cc1 | -68.0 | ? | ? | 0 | 0 | 0
CN1C(=O)/C(=C\c2ccccc2F)Sc2ccc(C(=O)NC3CCN(Cc4ccccc4)CC3)cc21 | -70.7 | - | - | ? | - | -
COc1ccccc1Nc1nn2c(=O)c3ccc(C(=O)NCc4cccs4)cc3nc2s1 | -97 | - | ? | ? | ? | ?
Cc1nc(N)nc(N)c1CCCc1ccc(Cl)c(Cl)c1 | -87 | ? | 0 | 0 | ? | 0
Cc1c(C(=O)NCc2ccc(Cl)c(Cl)c2)sc(=O)n1Cc1ccc(C(=O)N(C)C)cc1 | -69 | - | 0 | ? | - | 0
CCN(CC)CCCN(C(=O)c1ccco1)c1nc(-c2ccc(Cl)cc2)cs1 | 0 | ? | 0 | 0 | ? | 0
O=C1CC(c2nc3ccccc3[nH]2)CN1c1cccc(C(F)(F)F)c1 (configuration not stated) | -96 | 0 | 0 | ? | ? | 0
CC(=NNc1cc(C)c2cc(C)ccc2n1)c1ccccn1 | -100 | - | - | - | - | -
Clc1cccc(-n2ncc3c(NC4CCCCC4)ncnc32)c1 | 0 | - | 0 | 0 | ? | 0
Cc1ccc(S(=O)(=O)N2CCN(Cc3ccccc3)CC2)cc1 | -60.3 | 0 | - | 0 | - | -
Cc1ccc(S(=O)(=O)c2cnc(SC(C)C(=O)Nc3ccccc3)[nH]c2=O)cc1 (configuration not stated) | 0 | 0 | 0 | 0 | - | 0
CC1(C(=O)O)CCC(C(N)=O)C1(C)C (configuration not stated) | 0 | 0 | 0 | 0 | 0 | 0
